One may read the AC50 as the midpoint of the concentration-response curve, whichever way the signal moves.

Assay [1] in a line: ATG_CRE_CIS: Attagene CIS-FACTORIAL HepG2 Assay for human cAMP Responsive Element (CRE) binding protein 3 (AID 2282926). Particulars: HepG2 CRE cis-reporter, Attagene multiplexed mRNA; actives raise or lower the signal. In a few lines: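 Human liver HepG2, transient MRTU transfection, 24 h compound exposure. Total RNA → oligo(dT) RT → PCR → 6-FAM primer extension → HpaI cut → CE. Activity called both directions vs DMSO.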

In assay [2] the target is CCAAT/enhancer-binding protein beta (Homo sapiens) (UniProt P17676). As to the kind of experiment: ATG_C_EBP_CIS: Attagene CIS-FACTORIAL HepG2 Assay for human CCAAT/Enhancer Binding Protein (C/EBP) beta (AID 2282927). Particulars: HepG2 Attagene cis-factorial transcription factor reporter; actives raise or lower the signal. In a few lines:
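Endogenous C/EBPb-driven reporter transcripts measured in transfected human HepG2 cells at 24 h via RT-PCR and capillary electrophoresis of labelled fragments. Activity fitted in both directions relative to DMSO baseline.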

Assay [3] is described as follows: ATG_DR4_LXR_CIS: Attagene CIS-FACTORIAL HepG2 Assay for human Liver X Receptor (LXR), DR4 submotif (AID 2282929). The conditions noted are these: HepG2 Attagene DR4 cis-reporter, mRNA transcription; actives raise or lower the signal. In outline: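 Measures endogenous transcription factor activity via a DR4-driven reporter transcript in human HepG2 cells. Compounds incubated 24 h; mRNA quantified by RT-PCR and capillary electrophoresis, analysed as gain or loss of signal versus DMSO.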

Assay [4] can be described thus: ATG_AP_2_CIS: Attagene CIS-FACTORIAL HepG2 Assay for human Activator Protein 2 (AP-2) (AID 2282932). The conditions noted are these: HepG2 AP-2 cis-reporter, Attagene transcription factor profiling; actives raise or lower the signal. In outline:
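HepG2, transient MRTU transfection, cis-regulated reporters; 24 h compound exposure; RNA isolated, RT-PCR, 6-FAM labelling, HpaI digest, CE fluorescence. DMSO = negative control/baseline, bidirectional fit.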

The nature of assay [5]: ATG_BRE_CIS: Attagene CIS-FACTORIAL HepG2 Assay for human Bone Morphogenetic Protein (BMP) Response Element (BRE) (AID 2282933). Particulars: HepG2 BMP response element reporter, Attagene transcription factor profiling; actives raise or lower the signal. In a few lines: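 Read-out: reporter mRNA induction quantified by RT-PCR and capillary electrophoresis after 24 h chemical exposure of transfected HepG2 cells. Endogenous factor activity on the BMP response element; gain or loss fitted against DMSO baseline.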

The target in assay [6] is Transcription factor E2F1 (Homo sapiens) (UniProt Q01094). As to the kind of experiment: ATG_E2F_CIS: Attagene CIS-FACTORIAL HepG2 Assay for human E2F Transcription Factor 1 (AID 2282935). The conditions noted are these: HepG2 Attagene cis-reporter, E2F reporter RNA transcripts; actives raise or lower the signal. In a few lines:
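Cis-element reporter mRNA induction in transiently transfected HepG2, 24 h exposure. Activity fitted in both directions relative to DMSO negative control.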

The nature of assay [7]: ATG_EGR_CIS: Attagene CIS-FACTORIAL HepG2 Assay for human Early Growth Response 1 (EGR1) (AID 2282938). Particulars: HepG2 Attagene CIS-FACTORIAL EGR reporter mRNA; actives raise or lower the signal. In a few lines:
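Cell-based multiplex transcription assay: HepG2 carrying transfected cis-element reporter units, 24 h chemical treatment. Fluorescence from capillary electrophoresis of RT-PCR products gives mRNA levels; fitting is bidirectional relative to DMSO.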

Assay [8] can be described thus: ATG_M_19_CIS: Attagene CIS-FACTORIAL HepG2 Assay for M19 Transcription Factor (Internal Marker) (AID 2282939). Particulars: HepG2 Attagene CIS-FACTORIAL M19 internal marker reporter; actives raise or lower the signal. In outline: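 Readout: fluorescent reporter-transcript fragments by capillary electrophoresis after RT-PCR. Human HepG2 liver cells carried transfected MRTU constructs reporting endogenous transcription-factor activity; exposure 24 h. Gain or loss of signal fitted relative to DMSO.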

A short description of assay [9]: ATG_Ets_CIS: Attagene CIS-FACTORIAL HepG2 Assay for human Erythroblast Transformation Specific (ETS) (AID 2282941). Particulars: HepG2 ETS cis-reporter transcription, actives raise or lower the signal. In a few lines: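 Human HepG2 hepatoma cells were transiently transfected with promoter-driven reporter constructs and treated for 24 hours. Reporter transcripts were quantified by RT-PCR with fluorescent primer extension; bidirectional curve fitting used DMSO as reference.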

The target of assay [10] is Hepatocyte nuclear factor 3-beta (Homo sapiens) (UniProt Q9Y261). In words: ATG_FoxA2_CIS: Attagene CIS-FACTORIAL HepG2 Assay for human Forkhead box A2 (FOXA2) (AID 2282942). Particulars: HepG2 cis-reporter transcription factor activity, 24 h; actives raise or lower the signal. In outline: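 In transiently transfected human HepG2 cells, promoter-driven reporter mRNA levels after 24 h chemical exposure are determined via RT-PCR with capillary electrophoresis. DMSO serves as baseline for bidirectional fitting.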
Hepatocyte nuclear factor 3-beta (Homo sapiens), sequence (Q9Y261 whole entry, looked up): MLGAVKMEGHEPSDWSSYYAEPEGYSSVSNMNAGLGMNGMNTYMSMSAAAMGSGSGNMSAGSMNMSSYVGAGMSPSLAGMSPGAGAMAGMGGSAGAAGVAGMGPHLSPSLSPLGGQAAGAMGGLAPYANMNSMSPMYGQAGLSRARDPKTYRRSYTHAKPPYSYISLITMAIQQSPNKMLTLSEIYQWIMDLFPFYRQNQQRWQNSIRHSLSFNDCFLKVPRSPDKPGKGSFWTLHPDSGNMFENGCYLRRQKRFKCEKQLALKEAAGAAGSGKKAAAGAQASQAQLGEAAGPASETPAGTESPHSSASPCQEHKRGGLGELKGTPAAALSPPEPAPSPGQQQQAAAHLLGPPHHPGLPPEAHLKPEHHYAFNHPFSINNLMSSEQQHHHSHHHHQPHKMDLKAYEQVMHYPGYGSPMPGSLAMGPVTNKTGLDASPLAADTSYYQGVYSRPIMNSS

Assay [11] is described as follows: ATG_FoxO_CIS: Attagene CIS-FACTORIAL HepG2 Assay for human Forkhead box O (FoxO) (AID 2282943). The conditions noted are these: HepG2 Attagene cis-reporter, FoxO element, mRNA; actives raise or lower the signal. In outline: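 Endogenous transcription factor activity read from multiplexed cis-promoter reporter transcripts in transiently transfected HepG2, 24 h after dosing. Reporter RNA measured via RT-PCR plus capillary electrophoresis of FAM-labeled products; gain or loss relative to DMSO.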

Assay [12] in a line: ATG_GATA_CIS: Attagene CIS-FACTORIAL HepG2 Assay for human GATA Binding Protein (AID 2282944). Particulars: HepG2 GATA cis-element reporter, Attagene multiplex mRNA; actives raise or lower the signal. In outline: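 Read-out: fluorescent reporter mRNA fragments resolved by capillary electrophoresis after RT-PCR. Human liver HepG2 cells carried transiently transfected cis-regulated reporter constructs; chemicals incubated 24 h; gain or loss of signal fitted relative to DMSO.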

The nature of assay [13]: ATG_GLI_CIS: Attagene CIS-FACTORIAL HepG2 Assay for human Zinc Finger Protein GLI1 (AID 2282945). The conditions noted are these: HepG2, Attagene cis-factorial reporter mRNA, GLI element; actives raise or lower the signal. In a few lines:
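Bidirectional curve fits relative to DMSO, using reporter mRNA levels from RT-PCR plus capillary electrophoresis. Cells were HepG2 transiently carrying cis-regulated reporter constructs, harvested 24 h after dosing.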

Assay [14] is described as follows: ATG_M_06_CIS: Attagene CIS-FACTORIAL HepG2 Assay for M06 Transcription Factor (Internal Marker) (AID 2282950). The conditions noted are these: HepG2 Attagene CIS-FACTORIAL M06 internal marker reporter; actives raise or lower the signal. In a few lines:
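Terse: HepG2, transient MRTU transfection (FuGene 6), 24 h dosing; total RNA, oligo(dT) RT, PCR, FAM label, HpaI cut, capillary electrophoresis; bidirectional fit vs DMSO baseline; background-control endpoint.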

Assay [15] can be described thus: ATG_MRE_CIS: Attagene CIS-FACTORIAL HepG2 Assay for human Metal Responsive Element (MRE) (AID 2282954). Particulars: HepG2 MRE cis-reporter transcription, Attagene multiplex; actives raise or lower the signal. In outline: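 Transient MRTU transfection of HepG2 (FuGene 6); 24 h dosing; total RNA → oligo(dT) RT, PCR, 6-FAM primer extension, HpaI cut, CE. Bidirectional fit vs DMSO.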

In assay [16] the target is Paired box protein Pax-6 (Homo sapiens) (UniProt P26367). As to the kind of experiment: ATG_Pax6_CIS: Attagene CIS-FACTORIAL HepG2 Assay for human Paired Box 6 (PAX6) (AID 2282956). Particulars: HepG2 CIS-FACTORIAL PAX6 reporter transcription, RNA readout; actives raise or lower the signal. In outline: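 Multiplexed cis-reporter HepG2 system; 24 h treatment; reporter mRNA read by RT-PCR/CE fluorescence; bidirectional fit vs DMSO.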
Paired box protein Pax-6 (Homo sapiens), sequence (P26367 whole entry, looked up): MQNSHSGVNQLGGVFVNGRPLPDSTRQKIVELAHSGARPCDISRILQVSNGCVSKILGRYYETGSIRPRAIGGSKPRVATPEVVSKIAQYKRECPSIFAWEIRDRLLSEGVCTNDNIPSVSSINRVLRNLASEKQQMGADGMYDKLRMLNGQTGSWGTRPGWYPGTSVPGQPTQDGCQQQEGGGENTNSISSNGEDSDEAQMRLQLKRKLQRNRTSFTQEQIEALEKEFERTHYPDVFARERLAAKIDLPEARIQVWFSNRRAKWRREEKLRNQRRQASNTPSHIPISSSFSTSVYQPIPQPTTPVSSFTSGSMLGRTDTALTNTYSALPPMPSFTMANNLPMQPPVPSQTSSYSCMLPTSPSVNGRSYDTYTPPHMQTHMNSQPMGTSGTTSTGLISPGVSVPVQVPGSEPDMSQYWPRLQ

The nature of assay [17]: ATG_PXRE_CIS: Attagene CIS-FACTORIAL HepG2 Assay for human Pregnane X Receptor Element (PXRE) (AID 2282957). Particulars: HepG2 Attagene CIS-FACTORIAL PXRE reporter, mRNA; actives raise or lower the signal. In a few lines:
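Transfect HepG2 with MRTUs (cis promoter elements); dose chemical, incubate 24 h; isolate RNA, RT with oligo(dT), PCR, 6-FAM label, HpaI cut, CE. Gain/loss fit vs DMSO.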

Assay [18] in a line: ATG_Sox_CIS: Attagene CIS-FACTORIAL HepG2 Assay for human SRY-box transcription factor (SOX) (AID 2282960). Particulars: HepG2 Attagene cis-factorial SOX reporter, mRNA; actives raise or lower the signal. In outline:
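After 24 h of chemical treatment, transfected HepG2 reporter cells are lysed for total RNA. Transcript levels come from RT-PCR with labelled primer extension and capillary electrophoresis, analysed bidirectionally versus DMSO.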

Assay [19] addresses Transcription factor Sp1 (Homo sapiens) (UniProt P08047). As to the kind of experiment: ATG_Sp1_CIS: Attagene CIS-FACTORIAL HepG2 Assay for human Specificity Protein 1 (Sp1) (AID 2282961). The conditions noted are these: HepG2 Sp1 cis-reporter transcription, actives raise or lower the signal. In a few lines: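 Sp1-driven reporter mRNA, read as capillary electrophoresis fluorescence after RT-PCR, in transiently transfected HepG2 cells dosed for 24 h; signal change in either direction relative to DMSO.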

Assay [20] can be described thus: ATG_SREBP_CIS: Attagene CIS-FACTORIAL HepG2 Assay for human Sterol Regulatory Element Binding (SREBP) (AID 2282962). Particulars: HepG2 Attagene cis-factorial SREBP reporter, mRNA; actives raise or lower the signal. In outline: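 mRNA induction of transfected cis-promoter reporters in HepG2 cells, 24 h post-dose. Detection: RT-PCR with 6-FAM-labelled products, HpaI digest, capillary electrophoresis. DMSO served as negative control and baseline.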

Activity calls are given as the source filed them. Rule for the calls: active = hit-call score of the fitted dose curve at least 0.9, where 1 is the maximum; inactive = score below 0.9.

Transcription factor Sp1 (Homo sapiens), sequence (P08047 whole entry, looked up): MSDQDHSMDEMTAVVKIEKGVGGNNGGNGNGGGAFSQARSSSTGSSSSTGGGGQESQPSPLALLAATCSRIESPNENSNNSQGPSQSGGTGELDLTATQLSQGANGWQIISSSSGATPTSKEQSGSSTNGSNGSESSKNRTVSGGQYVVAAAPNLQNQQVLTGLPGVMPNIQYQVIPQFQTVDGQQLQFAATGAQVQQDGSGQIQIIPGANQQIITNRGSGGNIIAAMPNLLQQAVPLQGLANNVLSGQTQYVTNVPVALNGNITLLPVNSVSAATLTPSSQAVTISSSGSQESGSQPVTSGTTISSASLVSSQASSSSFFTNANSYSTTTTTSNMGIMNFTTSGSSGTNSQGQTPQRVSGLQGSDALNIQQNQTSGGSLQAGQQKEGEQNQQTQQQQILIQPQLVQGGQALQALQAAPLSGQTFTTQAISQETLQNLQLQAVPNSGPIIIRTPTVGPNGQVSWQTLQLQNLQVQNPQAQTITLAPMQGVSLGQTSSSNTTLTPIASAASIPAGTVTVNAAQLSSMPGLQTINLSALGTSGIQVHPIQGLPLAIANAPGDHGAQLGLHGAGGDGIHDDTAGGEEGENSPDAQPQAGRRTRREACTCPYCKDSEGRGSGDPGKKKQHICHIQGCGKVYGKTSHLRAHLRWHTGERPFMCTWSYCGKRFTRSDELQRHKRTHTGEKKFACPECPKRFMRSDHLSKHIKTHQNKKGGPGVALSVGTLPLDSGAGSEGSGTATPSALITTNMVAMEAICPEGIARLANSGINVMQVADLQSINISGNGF
Transcription factor E2F1 (Homo sapiens), sequence (Q01094 whole entry, looked up): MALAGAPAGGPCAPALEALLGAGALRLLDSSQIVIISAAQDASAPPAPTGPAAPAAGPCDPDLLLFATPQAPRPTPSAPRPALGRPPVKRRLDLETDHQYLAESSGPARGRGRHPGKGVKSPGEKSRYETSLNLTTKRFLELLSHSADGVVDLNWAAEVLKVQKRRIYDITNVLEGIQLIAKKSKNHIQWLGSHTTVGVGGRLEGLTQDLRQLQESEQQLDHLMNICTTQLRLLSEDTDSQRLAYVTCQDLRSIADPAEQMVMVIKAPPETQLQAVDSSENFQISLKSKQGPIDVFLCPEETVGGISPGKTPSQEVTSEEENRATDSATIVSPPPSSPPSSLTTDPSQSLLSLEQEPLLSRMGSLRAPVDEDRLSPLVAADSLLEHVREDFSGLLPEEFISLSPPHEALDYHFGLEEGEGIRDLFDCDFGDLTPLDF
CCAAT/enhancer-binding protein beta (Homo sapiens), sequence (P17676 whole entry, looked up, the tested form may be a part): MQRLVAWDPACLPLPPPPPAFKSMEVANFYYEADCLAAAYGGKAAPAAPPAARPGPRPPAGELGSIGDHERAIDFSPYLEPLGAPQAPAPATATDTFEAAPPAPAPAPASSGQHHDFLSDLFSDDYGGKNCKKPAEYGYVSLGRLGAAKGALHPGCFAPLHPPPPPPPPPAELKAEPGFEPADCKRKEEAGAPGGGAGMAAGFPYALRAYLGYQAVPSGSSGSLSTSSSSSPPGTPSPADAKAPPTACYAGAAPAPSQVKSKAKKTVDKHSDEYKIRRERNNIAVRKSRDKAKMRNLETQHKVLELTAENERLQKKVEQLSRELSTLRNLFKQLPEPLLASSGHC

Turning to `CNC(=N[N+](=O)[O-])NCC1CCOC1` (stereo not given), the call in [1], in [2], in assay [3], in [4], in [5] and in [6] was inactive. Moreover, the compound was classed as inactive in [7], in [8], in assay [9], in assay [10], in assay [11] and in [12]. The outcome in assay [13], in assay [14], in [15], in [16], in assay [17] and in [18] was inactive. Also, the result in [19] and in assay [20] was inactive.

`Cc1ccc(N(SC(F)(Cl)Cl)S(=O)(=O)N(C)C)cc1`: the outcome in assay [1], in [2], in assay [4], in assay [5], in assay [6] and in [8] was inactive. Further, the result in assay [9], in assay [10], in assay [11], in [12], in [14] and in assay [17] was inactive. Moreover, the outcome in assay [20] was inactive. The AC50 in assay [3] is 15.2 µM (active); in assay [7], 11.1 µM (active); in assay [13] it was 11.1 µM (active); in assay [15] it was 15.8 µM (active); in assay [16], 17.9 µM (active); in assay [18] it was 18.5 µM (active). For the same compound, the concentration at half-maximal activity (AC50) in assay [19] is 18.8 µM (active).

Regarding `CCc1cc(C)cc(CC)c1-c1c(OC(=O)C(C)(C)C)n2n(c1=O)CCOCC2`, the call in [1], in assay [2], in [3], in [4], in [5] and in assay [7] was inactive. In addition, the outcome in [8], in assay [9], in assay [10], in assay [11], in assay [12] and in assay [13] was inactive. The call in assay [14], in assay [15], in assay [16], in [18], in assay [19] and in assay [20] was inactive. Besides, the AC50 is 25.8 µM (active) in [6] and 9.48 µM (active) in assay [17].

For the compound `C=CCO`, the compound was called inactive in [1], in assay [2], in assay [3], in [4], in assay [5] and in assay [6]. For the same compound, the compound was classed as inactive in assay [7], in assay [8], in assay [9], in assay [10], in assay [11] and in assay [12]. Moreover, the call in [13], in assay [14], in [15], in assay [16], in assay [17] and in assay [18] was inactive. Besides, the compound was called inactive in assay [19] and in assay [20].
